Source: PubChem BioAssay (Tox21)
Records with an inconclusive call do not appear. Unmarked numbers belong to inactive results. The source made the active and inactive calls. The call rests on the fitted dose curve; in most records, active means well fitted cell-killing curve with a large enough effect in the repeat runs; inconclusive means weak or mixed curves, or effect the other way; inactive means flat fitted curve, though single readings scatter.

Experiment: cAMP Responsive Elements (CRE) small molecule antagonists, cell-based qHTS assay: qHTS cell viability counter screen (AID 2060913); further: nearly all actives have a fitted effect of over 40% in size
Settings: CRE-bla HEK293T viability, CellTiter-Glo luminescence, 5 h; series mostly up to 92.4 µM; viability change, negative = cytotoxic: at the top concentration
Method in brief: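 CRE-bla HEK293T cells were seeded in assay medium with 10% dialyzed FBS, incubated 18 hrs at 37 C, then exposed to compounds plus 0.25 uM final NKH477 for 3 hrs. Viability was read by CellTiter-Glo luminescence after 30 min, in the same wells.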
On the % scale 0 is the no-effect control and ±100 the full control effect.

SMILES	viability change, negative = cytotoxic	Potency
CCSC(=O)Cl	-0.822%	
CC(C)(O)C(=O)Nc1ccc([N+](=O)[O-])c(C(F)(F)F)c1	-5.37% [at 42.5 µM]	
O=[N+]([O-])C(Br)Br	4.41%	
Cc1ccc(N)cc1Cl		inactive
CCOc1nc(F)cc2nc(S(=O)(=O)Nc3c(Cl)cccc3Cl)nn12	7.15%	
Nc1ccc([N+](=O)[O-])cc1[N+](=O)[O-]	-1.91%	
CN1C(=S)CN=C(c2ccccc2)c2cc(Cl)ccc21	4.05% [at 42.5 µM]	
CC(=O)C(Cl)Cl	-0.727%	
c1ccc2c(c1)sc1ccccc12		inactive
CCC1(CC)C(=O)C=CNC1=O	-0.632% [at 42.5 µM]	
CCN[C@@H](C)Cc1cccc(C(F)(F)F)c1	6.8% [at 42.5 µM]	
CNc1cnn(-c2cccc(C(F)(F)F)c2)c(=O)c1Cl		inactive
CCCN(CCOc1c(Cl)cc(Cl)cc1Cl)C(=O)n1ccnc1		inactive
CCC(C)(C#N)N=NC(C)(C#N)CC (stereo not given)	11.7%	
Clc1ccc(-c2ccccc2)cc1	-7.46%	
Cc1ncc(CNC(=O)N(CCCl)N=O)c(N)n1	-5.65% [at 42.5 µM]	
Cc1nnc2n1-c1sc(CCc3ccc(CC(C)C)cc3)cc1C(c1ccccc1Cl)=NC2C (stereo not given)	-21% [at 42.5 µM]	
CCC(=O)C(CC(C)N(C)C)(c1ccccc1)c1ccccc1 (stereo not given)		inactive
CCC/C=N/O		inactive
CSCCCN=C=S	1.47%	
C=CC[C@]1(O)CC[C@H]2[C@@H]3CCC4=CC(=O)CCC4=C3C=C[C@@]21C	-0.352% [at 42.5 µM]	
CC(C)(C)C(=O)C(Cl)Cl	1.59%	
CCC(C)n1c(=O)[nH]c(C)c(Br)c1=O (stereo not given)	-0.802%	
c1ccc(OP(Oc2ccccc2)Oc2ccccc2)cc1		inactive
CN(C)CCc1c[nH]c2ccccc12	-3.07%	
